PubChem BioAssay AID1578 (Sanford-Burnham Center for Chemical Genomics, 2009)
The campaign covered roughly 290,000 compounds. About 3,000 (1%) were called active. The sample holds actives, similar compounds and a random draw of the others, so the mix is not that of the screen. Unmarked numbers belong to inactive results. No stated cut-off is given here; in the data, active means inhibition mostly above about 36% (no sharp cut-off); inactive means mostly below about 34%.

test: inhibition of NOD1-driven NF-kB reporter – cell-based, luminescence, uHTS, primary screen (AID 1578); details: NOD1-driven NF-kB luciferase reporter cells, at 4 µM, stronger effect = higher value;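 further: HEK-293T reporter cells stimulated with the NOD1 agonist gamma-tri-DAP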

SMILES | inhibition
COCCNC(=O)C(c1ccc(OC)cc1)N(Cc1ccco1)C(=O)CCC(=O)Nc1ccccn1 (centres undefined) | 19.2%
CC(C)CNC(=O)COC(=O)c1cc(Cl)cc(Cl)c1N | -25.7%
CCOc1ccc(-c2ccc(SC)nn2)cc1 | 57.2% (active)
Cc1ccc(OCc2nnc(SCC(N)=O)n2N)cc1 | -1.8%
COc1cccc2c1-c1c(O)cccc1C2=O | -18.2%
COC(=O)C(Cc1c[nH]c2ccccc12)NC(=O)CNC(C)=O (centres undefined) | 6.8%
C=C1CCC[C@]2(C)C[C@H]3OC(=O)C(CN(Cc4ccc(OC)c(OC)c4)CC(C)O)[C@H]3CC12 (some centres undefined) | 33.5% (active)
N#Cc1cc(-c2ccccc2)oc1/N=C/c1ccccc1O | 49.6% (active)
Nc1nnnn1/N=C/C=C/c1ccccc1 | 10.1%
CCOc1cccc(CNc2ccc(O)cc2)c1OCc1ccc(Cl)cc1Cl | 7.6%
CCCC(=O)C1=C(O)C(C(=O)OC)C(C)(C)CC1=Nc1ccc(OC)cc1 (centres undefined) | -37.1%
CC(C)C(=O)Nc1ccc(C(=O)NCc2cccnc2)cc1 | -35.1%
Cc1ccc(NC(=O)Nc2nnc(CSCCOc3ccc(Cl)cc3)s2)cc1 | -1.1%
Cc1cccnc1CN1CCN(C(=O)CCc2nnc(CCc3ccccc3)o2)CC1 | -55.3%
CCOC(=O)CC(NC(=O)c1ccco1)c1ccccc1Cl (centres undefined) | -14.8%
COC(=O)c1ccc(/C(O)=C(\C#N)c2nc3ccccc3s2)cc1 | 29.2%
CCC(=O)c1c[nH]c(C(=O)N2CCOCC2)c1 | -10.3%
COc1ccc(C(=O)C(OC(=O)CNC(=O)c2ccco2)c2ccccc2)cc1 (centres undefined) | -7.7%
CCO[C@H]1OC(C(=O)NC2CC2)=C[C@@H](c2ccc(C(F)(F)F)cc2)[C@@H]1CCCO | 1.4%
COc1ccc(C(=O)Nc2cc(C)nn2-c2nc3ccccc3[nH]2)c(OC)c1 | 98.7% (active)
Clc1cncc(Cl)c1N/N=C/c1ccccc1 | -10.5%
CC(OC(=O)c1ccco1)C(=O)NC1CCCC1 (centres undefined) | -27.9%
COc1ccccc1NC(=O)c1sc2ncn(Cc3ccc(C)cc3)c(=O)c2c1C | -43.8%
CC(C)(C)OC(=O)N/N=C/c1cccn1-c1ccc([N+](=O)[O-])cc1 | -6.6%
Cc1ccc(NC(=S)N=Nc2c(O)[nH]c3ccccc23)cc1 | 50.7% (active)

SMILES | inhibition
COc1cc(C2c3[nH]c4ccccc4c3C[C@@H]3C(=O)N(Cc4ccco4)CC(=O)N23)cc(OC)c1OC (some centres undefined) | -4.3%
CC(C(=O)NCc1ccccc1)N1C(=O)C2CC=C(Cl)CC2C1=O (centres undefined) | 13.9%
C=CCc1cc(Cl)ccc1OCCOCCNCCOC | -24.9%
CCCCc1n[nH]c2c1/C(=N/O)CC(C)(C)C2 | -12.1%
CCN(C(=O)Cn1c(=O)oc2ccccc21)c1cccc(C)c1 | 2.1%
O=C(CSc1nc2scc(-c3ccccc3)c2c(=O)[nH]1)NC1CCCCC1 | 67.6% (active)
CCOc1cc(/C=C2\COc3ccccc3C2=O)cc(Br)c1OCC(=O)N(C)C | 54.9% (active)
O=C(CSc1ncnc2scc(-c3ccccc3)c12)Nc1ccc(C(=O)O)cc1 | 24.9%
CCn1c(=O)c(C(=O)Nc2cnccn2)c(O)c2ccccc21 | 7.9%
CC(C)(C)c1cc(C(c2cccnc2)N2CCN(CCO)CC2)cc(C(C)(C)C)c1O (centres undefined) | 67.2% (active)
C/C(=N\Nc1ccc(S(=O)(=O)N2CCOCC2)cc1[N+](=O)[O-])C(C)C | -8.2%
CCOC(=O)c1cnc(Nc2nc3ccccc3o2)nc1CN1CCN(C)CC1 | -1.5%
Cc1ccc(NC(=O)CSc2nnc(/N=C/N(C)C)s2)cc1 | -37.6%
N#C/C(=C(/O)c1ccc(Br)s1)c1nc2ccccc2[nH]1 | 9.1%
NNC(=O)c1cccn(Cc2cccc(C(F)(F)F)c2)c1=O | -7.3%
CN(C)C(=O)CSc1cccc2cccnc12 | 85.5%
Oc1ccc(N=Nc2c(O)ccc3ccccc23)cc1 | 24%
O=C(COc1ccc(Cl)cc1Cl)NNC(=S)NC(=O)c1ccco1 | -10.8%
CCOC(=O)c1ccc(NC(=S)NCCc2ccccc2F)cc1 | -22.7%
N#CC(C(=O)OC1CCCCC1)c1nc2ccccc2nc1N1CCCCC1 (centres undefined) | 4.5%
CCSc1nc2ccccc2n1CCOc1ccccc1 | -22.7%
Cc1nnc(N/N=C/C(C)c2ccccc2)[nH]c1=O (centres undefined) | -10%
COc1cc(C2C3C(C)N(C)C(=O)N(C)C3N(C)C(=O)N2C)ccc1O (centres undefined) | -20.9%
COc1cc(CNCCC2CCOC(C)(C)C2)ccc1O (centres undefined) | 12.4%
COc1ccc(C(C)=O)cc1CC(=O)Nc1ccccc1-c1ccccc1 | -4.6%

SMILES | inhibition
COc1cc(/C=N/O)cc(Br)c1OC | 6.6%
O=C(NN1CCOCC1)c1ccc(Cl)cc1[N+](=O)[O-] | -11.4%
CC1(C)CC(=O)C(C=NCC2CCNCC2)=C(O)C1 | -6.2%
Cc1ccc(S(=O)(=O)C(C#N)c2nc3ccccc3nc2OCCO)cc1 (centres undefined) | -27.7%
O=C(Nc1ccccn1)c1ccc(Br)c(S(=O)(=O)N2CCCC2)c1 | -39%
O=C(CN1CCCN(S(=O)(=O)c2ccc(F)cc2)CC1)Nc1c(Cl)cccc1Cl | -4.7%
COC(=O)C1(C)NC(c2ccccc2C)C2C(=O)N(c3ccc(F)cc3)C(=O)C21 (centres undefined) | -24.2%
CC(C(=O)O/N=C(\N)c1ccccn1)c1ccc([N+](=O)[O-])cc1 (centres undefined) | -16.2%
Fc1ccc(-c2cnn3c(-c4cccs4)ccnc23)cc1 | -29%
O=C(O)c1cccc(N/N=C/c2ccc(F)c(F)c2)c1 | -12.4%
CC(NC(=O)/C(C#N)=C/c1ccco1)c1ccccc1 (centres undefined) | -8.1%
COc1ccc(OC)c(NC(=O)NNC(=O)CCCOc2ccc(Cl)cc2C)c1 | -14%
CSc1ccc(/C=C2\CCn3c2nc2cc(C(=O)O)ccc2c3=O)cc1 | -1.6%
CCn1c(=N)n(CC(O)c2ccco2)c2ccccc21 (centres undefined) | 11%
CCN1/C(=C\C(C)=O)Sc2ccc(OC)cc21 | 16.9%
O=C(O)c1ccc(N/N=C/c2ccc(-c3ccccc3)cc2)cc1 | -27%
CCOC1(OCC)N=C(N)C2(C#N)C(c3ccc(NC(C)=O)cc3)C12C#N (centres undefined) | -12.4%
O=C(COC(=O)CNS(=O)(=O)c1ccccc1)Nc1ccc(Cl)cn1 | -21%
O=C(NCc1ccncc1)c1ccc(Oc2ccccc2)cc1 | 18.9%
COc1ccc(-c2csc(NC(=O)CN3C(=O)CCC3=O)n2)cc1 | -30.6%
O=C(NCc1ccccc1)c1ccco1 | -12.3%
O=C(Cc1n[nH]c(=O)c2ccccc12)Nc1cccc(S(=O)(=O)N2CCCC2)c1 | 0.5%
CCCSc1nnc(NC(=O)c2nc(SC)ncc2Cl)s1 | -10.4%
Cc1c(C(=O)N2CCCCC2)nn(-c2ccc(Cl)cc2)c(=O)c1C#N | -10.3%
Cn1cc(C(=O)NCc2cccs2)c(=O)c2cc(S(=O)(=O)N3CCCC3)ccc21 | 53%

SMILES | inhibition
CC1CCCN(c2nc3ccccc3nc2C(C#N)S(=O)(=O)c2ccccc2)C1 (centres undefined) | 102% (active)
COc1ccc(NC(=O)CNC(=O)c2c(C)nn(C)c2Cl)cc1 | -25.4%
COc1ccc(OC)c(NC(=O)c2cc(-c3cc(C)ccc3O)n[nH]2)c1 | 3.5%
COC(=O)c1cc(C)sc1NC(=O)CCCC(=O)O | -19.8%
CCCCCCc1cc2cc(C(N)=O)c(=N)oc2cc1O | 12.9%
Brc1ccc(-c2ccc(/C=N/Nc3nncc(-c4ccccc4)n3)o2)cc1 | -106%
Cc1cccc(C)c1N1CCN(c2nc(N(C)C)oc(=O)c2C#N)CC1 | 18.2%
O=C(COC(=O)C1CC2C=CC1C2)Nc1cccc(S(=O)(=O)N2CCCCC2)c1 (centres undefined) | -18.1%
Nc1c(-c2ccccc2)c(CSc2nc3ccccc3[nH]2)nn1-c1cccc(C(=O)O)c1 | -21.3%
CCCCS(=O)(=O)/C=C\C=C/S(=O)(=O)CCCC | 97.7% (active)
O=[N+]([O-])c1ccc(-c2c(O)c3ccccc3c3nc4ccccc4nc23)cc1 | 87.7% (active)
O=c1c(Cl)c(N2CCOCC2)cnn1-c1nc2ccccc2[nH]1 | -19.5%
Cc1cc(C)cc(NC(=S)NCc2cccnc2)c1 | -23.4%
COc1ccc(-n2c(C)cc(/C=C3\SC(=S)NC3=O)c2C)cc1 | -70.7%
Cc1cccc(NS(=O)(=O)c2cc(NC(=O)CC(=O)c3ccc([N+](=O)[O-])cc3)ccc2C)c1 | 41.5%
Cc1ccc(NC(=O)c2ccoc2C)cc1C | 112% (active)
Cc1cc(OCC(=O)N(C(C)C)C(C)C)ccc1Cl | -6.4%
COc1ccc(C=O)cc1Cn1ccnc1 | -23%
Cc1cc(C2=NNC(=NC3CC3)SC2)c(C)n1-c1c(C)n(C)n(-c2ccccc2)c1=O | -12.6%
COC(=O)COc1cccc2c(=O)n(CC(=O)NCCc3ccccc3)ccc12 | -38.1%
Cc1ccc2[nH]c3c(c2c1)CCNC3=O | -41.5%
Cc1ccc(C)c2c1sc(=NC(=O)CN1C(=O)CCC1=O)n2C | 1.3%
Cc1c(NC(=O)Nc2cccc(C#N)c2)c(=O)n(-c2ccccc2)n1C | -8.2%
O=C(NCc1ccco1)Nc1ccc(OC(F)(F)F)cc1 | -6.5%
